# This is a sample that favours compounds with a hit; in the whole collection about 2.1% have one here.
# PrP 5UTR inh – inhibition of PrP 5' UTR reporter expression; hit rate 0.35% among 340,000; AID 488862, 2010; cell-based PrP 5' UTR mRNA reporter, plate reader; inhibition, % (concentration not given with the values); in the data active = inhibition above about 52%; note: 0 = median of the neutral control wells
# BJeLR lethal – MLPCN primary cell-based screen for lethality selective to Ras in HRASV12 cells; hit rate 0.17% among 300,000; inhibition, % (no concentration beside the values); AID 1554, 2009; BJeLR (HRASV12) viability, CellTiter-Glo ATP luminescence, 48 h; in the data active = inhibition above about 50%
# VHR inh abs – VHR1 phosphatase inhibitors, primary screen, biochemical, absorbance, uHTS. recombinant VHR phosphatase, pNPP absorbance. inhibition, % at 13.3 µM. hit rate 0.52% among 290,000; in the data active = inhibition above about 50%
# PfHsp40 rescue – rescue of yeast from PfHsp40 toxicity, primary screen, S. cerevisiae, ATP luminescence; S. cerevisiae expressing PfHsp40, growth rescue; growth rescue, % at 12.5 µM; hit rate 0.68% among 340,000; in the data active = growth rescue above about 28%, passing the limit was not always enough;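 note: yeast W303a lacking pdr1 and pdr3 grown in galactose medium; growth measured after three days at 30 °C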
# PrPC surface inh – inhibitors of human cell surface prion protein PrPC, primary screen, cell-based, TR-FRET; AID 720596, 2013; Major prion protein (Homo sapiens), P04156; TR-FRET read-out; hit rate 0.43% among 370,000; inhibition, % at 13.8 µM; in the data active = inhibition above about 24%; note: 0% = median of the test wells and 100% = reference compound wells
# MazF activator – activators of E. coli MazEF toxin-antitoxin RNase, primary screen, biochemical, fluorescence, uHTS; FAM/BHQ RNA-DNA oligo cleavage fluorescence, 5 h; activation, % at 20 µM; hit rate 0.32% among 350,000; AID 504720, 2011; in the data active = activation above about 50%
# PrPC confirm – confirmation of inhibitors of cell surface human prion protein, confirmation, cell-based, TR-FRET; shares compounds with PrPC surface inh; hit rate 65% among 1,500; cell surface PrPC level; AID 743200, 2013; inhibition, % at 13.8 µM; in the data active = inhibition above about 25%
# LD9 cytotox – cytotoxicity in LD9 cells, cytotoxicity control for cell surface PrPc inhibitor project, cell-based, luminescence, high throughput. shares compounds with PrPC surface inh. luminescence viability. inhibition, % at 13.8 µM. hit rate 29% among 1,500. AID 743201, 2013; in the data active = inhibition above about 9.5%
# * = called active by the depositor; . = no result shown.
SMILES,PrP 5UTR inh,BJeLR lethal,VHR inh abs,PfHsp40 rescue,PrPC surface inh,MazF activator,PrPC confirm,LD9 cytotox
Cc1ccc(-n2c(-c3ccc(Br)cc3)c[n+]3c2CCc2ccc4cccnc4c2-3)cc1,-15,77*,31,9,25*,-19,31*,46*
O=C(N/N=C/c1cccc([N+](=O)[O-])c1)C1COc2ccccc2O1 (configuration not stated),-8,4,0,0,-2,2,.,.
O=C(Nc1ccc2c(c1)OCO2)c1cc(C2CCCCN2S(=O)(=O)c2ccccc2)on1 (configuration not stated),.,.,.,.,47*,.,40*,0
CCOC(=O)C1=C(COC(=O)c2cccnc2Cl)NC(=O)NC1C (configuration not stated),-23,-1,.,1,6,7,.,.
CC(=O)Nc1ccc(S(=O)(=O)Nc2ccc(Cc3ccncc3)cc2)cc1,-28,-2,-5,0,4,-4,.,.
CCCOc1ccc(-c2csc3nc[nH]c(=O)c23)cc1,-32,-18,12,1,5,2,.,.
CC(=O)N(C)c1ccc(OCC(O)CN(c2ccccc2C)S(=O)(=O)c2ccc(C)cc2)cc1 (configuration not stated),1,2,14,0,-3,-4,.,.
COc1ccc(C(=O)Nc2ccc3ncccc3c2)cc1,-19,0,9,0,7,1,.,.
Cc1c([N+](=O)[O-])c(C/C=N/O)nn1C,-8,-11,-18,-1,33*,-8,7,-3
COc1ccc(Cn2c(-c3ccccc3C)nc3c(c(=O)c4ccccc4n3C)c2=O)cc1,-24,6,.,-1,53*,67*,9,-1
O=C(CC12CC3CC(CC(C3)C1)C2)NC1CC1,-12,-7,.,-1,2,5,.,.
Cc1ccc(S(=O)(=O)N(C)C)cc1NC(=O)c1cncc(Br)c1,12,-2,-13,-1,27*,7,21,-2
O=C(CSc1ncnc2ccccc12)NCCCO,-5,4,21,1,36*,5,32*,-7
COc1ccc2[nH]c(C(=O)N/N=C/c3ccc(O)cc3O)cc2c1,35,38,.,-1,32*,-12,40*,19*
COc1ccc2[nH]c3c(c2c1)CCN1C(=O)C(CC(=O)NCc2cccc(C(F)(F)F)c2)C[C@H](C(=O)N(C(C)C)C(C)C)[C@@]31C (some centres not stated),-6,.,.,1,-5,38,.,.
COc1cccc(NC(=O)NC2CCCCN(Cc3ccc(C)cc3)C2=O)c1 (configuration not stated),.,.,.,.,25*,.,16,-6
CCc1nc(SCC(=O)NNC(=O)C2CCCCC2)c2ccccc2n1,-14,5,1,-1,60*,-4,114*,-9
CCOc1ccc(-n2nc3c(SCCN4CCCC4)nnc(C)c3c2C)cc1,-17,6,12,0,55*,-2,74*,-3
C[C@@H]1CN([C@@H](C)CO)C(=O)CCCn2nncc2CO[C@H]1CN(C)Cc1ccc(O)cc1,.,.,.,.,2,.,.,.
O=C(OCC#CCSc1nnc(-c2cccc3ccccc23)o1)c1ccccc1,.,.,.,.,-8,.,.,.
COc1ccc(CNCC#Cc2ccccc2)c(OC)c1,.,.,.,.,-10,.,.,.
O=C1N=C(N2CCOCC2)S/C1=C/c1cccs1,-12,13,9,-1,-11,8,.,.
COc1ccc(-c2nc3c(C)cc(Br)cn3c2Cc2cccc(Cl)c2)cc1OC,.,.,.,.,26*,.,62*,-5
Cc1ccc(Cc2c(-c3ccc(C)cc3)nc3ccc(Br)cn23)cc1,.,.,.,.,20,-46,.,.
CC(=O)N1c2ccc(S(=O)(=O)N3CCCC(C(=O)Nc4cc(C)cc(C)c4)C3)cc2CC1C (configuration not stated),-1,7,-2,-1,35*,-1,58*,-5
SMILES,PrP 5UTR inh,BJeLR lethal,VHR inh abs,PfHsp40 rescue,PrPC surface inh,MazF activator,PrPC confirm,LD9 cytotox
COC(=O)Cc1c(C)c2ccc(OCC(C)=O)c(C)c2oc1=O,-44,-4,16,1,7,0,.,.
Cc1cc(Br)cn2c(Cc3ccsc3)c(-c3ccco3)nc12,.,.,.,.,30*,.,43*,-3
Cc1nn(C(C)C(=O)O)c(=O)c2c1sc1ccccc12 (configuration not stated),-5,8,8,-2,45*,4,60*,-9
O=C(c1ccco1)N1CCN(C(=O)C2CCCc3c2[nH]c2ccc(Cl)cc32)CC1 (configuration not stated),-21,8,28,2,-6,-3,.,.
COC1=C(Nc2ccccc2OC)C(=O)c2ccccc2C1=O,-23,5,4,1,8,12,.,.
COc1ccc(C2NC(=O)c3ccccc3O2)cc1OC (configuration not stated),-15,-1,0,1,0,7,.,.
O=C(c1cc(C2CC2)nc2ccc(Br)cc12)N1N=C(C(F)F)CC1(O)C(F)F (configuration not stated),-21,1,0,-1,31*,-7,21,1
CNC(=S)/N=C/NOCc1ccc(Cl)cc1Cl,-31,3,13,15,36*,1,45*,35*
CCOC(=O)c1c(-c2ccc(C)s2)csc1N,-1,2,6,-1,70*,4,54*,-2
CC(C)=CCC[C@](C)(O)C1CC[C@]2(C)C1C(O)CC1[C@@]3(C)CCC(O)C(C)(C)C3C(O[C@@H]3OC(CO)C(O)C(O)C3O[C@@H]3OC(C)C(O)C(O)C3O)C[C@]12C (some centres not stated),-6,.,.,-2,-5,-1,.,.
COc1cc(NS(=O)(=O)c2ccc(C)cc2)c2ncccc2c1,5,23,18,542*,51*,1,51*,69*
Cc1cc2cc(CNC(=S)Nc3ccc(OC(F)(F)F)cc3)ccc2n1C,-6,-23,-7,0,27*,19,34*,-4

# Screens (PubChem BioAssay)
